Activity calls are given as the source filed them.
Assays:
[1] = binders of probe aFSTL3 on microarray, primary screen, stem cell growth factor project, biochemical, small-molecule microarray, fluorescence 635/667 (AID 1064); conditions: higher = more signal;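 note: measures binding of the biotinylated anti-FSTL3 antibody to printed compounds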
[2] = binders from COS7 lysate, DM2A8 probe, primary screen, torsin A project, cell lysate, small-molecule microarray, fluorescence 635/667 (AID 1065); conditions: higher = more signal, COS7 lysate expressing mutant human TOR1A
[3] = binders of probe aFGF2 on microarray, primary screen, stem cell growth factor project, biochemical, small-molecule microarray, fluorescence 635/667 (AID 1067); conditions: higher = more signal;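 note: measures binding of biotinylated aFGF2 protein to printed compounds on slides; z-score merges feature fluorescence and signal-to-noise across triplicate slides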
[4] = binders of probe aFGF10 on microarray, primary screen, stem cell growth factor project, biochemical, small-molecule microarray, fluorescence 635/667 (AID 1071); conditions: higher = more signal;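 note: score merges 667 nm spot intensity and signal to noise from triplicate slides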
[5] = target: Neurogenic locus notch homolog protein 2 (Homo sapiens) (UniProt Q04721); test: Notch2 binders on small-molecule microarrays, primary screen, biochemical, small-molecule microarray, 635 nm fluorescence, stem cell growth factors (AID 1073); conditions: Notch2 binding, higher = more signal
[6] = target: Pro-neuregulin-1, membrane-bound isoform (Homo sapiens) (UniProt Q02297); test: NRG1 binders on small-molecule microarrays, primary screen, psychiatric disease protein project, biochemical, small-molecule microarray, fluorescence 635/667 (AID 1075); conditions: NRG1 binding, 635 nm fluorescence, higher = more signal;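 note: score combines 667 nm spot fluorescence with signal to noise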
[7] = test system: Neuregulin-1 EGF-like domain; test: binders of neuregulin-1 EGF-like domain, primary screen, biochemical, small-molecule microarray, 635 nm fluorescence (AID 1081); conditions: small-molecule microarray binding, higher = more signal;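 note: binding of the protein to compounds printed on small-molecule microarray slides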
[8] = FRG1 promoter luciferase signal modulators, primary screen, FRG1 inhibition for FSHD, cell-based, C2C12 myotubes, firefly/Renilla luciferase, luminescence (AID 1084); conditions: higher = more signal, called active from +8 up or from −8 down
[9] = binders of probe aFST on microarray, primary screen, stem cell growth factor project, biochemical, small-molecule microarray, fluorescence 635/667 (AID 1086); conditions: higher = more signal;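 note: score merges 667 nm fluorescence with signal-to-noise of each printed compound spot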
[10] = binders of probe aHhip on microarray, primary screen, stem cell growth factor project, biochemical, small-molecule microarray, fluorescence 635/667 (AID 1087); conditions: higher = more signal;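 note: score merges spot fluorescence at 667nm with spot signal to noise ratio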
[11] = test system: PRMT1 (protein arginine N-methyltransferase 1); test: PRMT1 binders on small-molecule microarrays, primary screen, biochemical, small-molecule microarray, 635 nm fluorescence (AID 1088); conditions: small-molecule microarray binding, higher = more signal;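 note: binding of Prmt1 protein to compounds spotted on small-molecule microarray slides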
[12] = yeast growth modulation, basal conditions, primary screen, YJM789 clinical isolate, OD600, 24 h (AID 1089);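 note: growth of clinical yeast isolate S. cerevisiae YJM 789 seeded 1000 cells per well; test concentration not given here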; conditions: S. cerevisiae YJM789 growth, higher = more signal, called active from +8 up or from −8 down
[13] = fission yeast growth modulation, primary screen, strain 972, OD600, 24 h, no modulator (AID 1090);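 note: basal condition with compound alone and no growth modifier present; test concentration not given here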; conditions: S. pombe 972 growth, higher = more signal, called active from +8 up or from −8 down
[14] = S. cerevisiae growth modulation with rapamycin, primary screen, strain BY4716, OD600, 96 h (AID 1091); conditions: higher = more signal, called active from +8 up or from −8 down; note: test concentration not given here
[15] = target: Torsin-1A-interacting protein 2 (Homo sapiens) (UniProt Q8NFQ8); test: LULL1 binders on small-molecule microarray, primary screen, cell lysate, human LULL1 lysate, 635/667 nm fluorescence (AID 1092); conditions: hLULL1 lysate binding, 635 nm fluorescence, higher = more signal;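 note: probe is lysate of COS7 cells overexpressing human LULL1; score merges per-feature 667 nm fluorescence with signal-to-noise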
[16] = E. coli growth modulation, two-sided OD650, primary screen, E. coli filamentation project, strain DRC41, 24 h (AID 1093); conditions: OD650, 24 h, higher = more signal, called active from +8 up or from −8 down;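 note: MC1000 strain lacking acrAB efflux and sulA so SOS filamentation is blocked; test concentration not given here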
[17] = small-molecule microarray binders of probe aLefty2, primary screen, biochemical, biotinylated probe, 635/667 nm fluorescence (AID 1094); conditions: higher = more signal;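 note: score merges spot fluorescence near 667 nm with spot signal-to-noise ratio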
[18] = test system: Noggin (protein binding on small-molecule microarray); test: Noggin binders on small-molecule microarray, primary screen, biochemical, 635/667 nm fluorescence (AID 1095); conditions: 635 nm fluorescence, higher = more signal;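 note: score merges 667 nm feature fluorescence with signal to noise over triplicate slides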
[19] = target: Neurogenic locus notch homolog protein 3 (Homo sapiens) (UniProt Q9UM47); test: NOTCH3 binders on small-molecule microarray, primary screen, biochemical, 635/667 nm fluorescence (AID 1096); conditions: NOTCH3 binding, 635 nm fluorescence, higher = more signal
[20] = small-molecule microarray binders of probe aEGFR, primary screen, biochemical, biotinylated probe, 635/667 nm fluorescence (AID 1097); conditions: higher = more signal;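 note: probe is a biotinylated anti-EGFR antibody binding compounds printed on slides; score combines fluorescence near 667 nm and signal to noise of each spot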

Chain of Torsin-1A-interacting protein 2 (Homo sapiens) (Q8NFQ8 whole entry, looked up): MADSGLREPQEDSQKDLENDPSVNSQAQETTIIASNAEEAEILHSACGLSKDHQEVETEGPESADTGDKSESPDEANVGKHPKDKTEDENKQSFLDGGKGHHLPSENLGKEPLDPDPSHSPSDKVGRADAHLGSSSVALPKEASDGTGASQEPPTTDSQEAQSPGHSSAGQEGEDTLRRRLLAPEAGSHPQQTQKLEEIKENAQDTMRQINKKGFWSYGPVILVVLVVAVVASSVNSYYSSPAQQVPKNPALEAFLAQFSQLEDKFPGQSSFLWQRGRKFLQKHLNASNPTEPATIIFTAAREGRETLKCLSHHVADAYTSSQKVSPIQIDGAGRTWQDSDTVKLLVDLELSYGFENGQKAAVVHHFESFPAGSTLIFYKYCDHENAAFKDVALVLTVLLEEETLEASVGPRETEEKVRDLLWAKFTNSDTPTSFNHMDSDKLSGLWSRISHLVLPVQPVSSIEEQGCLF
Chain of Pro-neuregulin-1, membrane-bound isoform (Homo sapiens) (Q02297 whole entry, looked up, the tested form may be a part, canonical isoform): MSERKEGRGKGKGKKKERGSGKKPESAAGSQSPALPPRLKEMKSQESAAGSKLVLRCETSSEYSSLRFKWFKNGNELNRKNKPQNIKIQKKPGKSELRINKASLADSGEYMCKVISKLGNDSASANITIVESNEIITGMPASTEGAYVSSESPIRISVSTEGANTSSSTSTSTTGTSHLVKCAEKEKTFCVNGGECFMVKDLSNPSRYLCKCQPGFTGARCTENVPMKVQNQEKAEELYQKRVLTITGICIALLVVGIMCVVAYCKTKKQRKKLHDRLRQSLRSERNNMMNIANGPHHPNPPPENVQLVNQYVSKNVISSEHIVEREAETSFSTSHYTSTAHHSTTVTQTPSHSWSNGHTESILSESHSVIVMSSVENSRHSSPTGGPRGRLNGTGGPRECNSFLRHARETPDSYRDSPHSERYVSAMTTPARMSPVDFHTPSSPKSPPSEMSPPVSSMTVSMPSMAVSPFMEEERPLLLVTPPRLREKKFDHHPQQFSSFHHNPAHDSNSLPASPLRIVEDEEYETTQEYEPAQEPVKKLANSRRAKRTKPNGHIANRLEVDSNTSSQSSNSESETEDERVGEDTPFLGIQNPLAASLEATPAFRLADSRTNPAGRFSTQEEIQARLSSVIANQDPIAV
Chain of Neurogenic locus notch homolog protein 2 (Homo sapiens) (Q04721 whole entry, looked up, canonical isoform): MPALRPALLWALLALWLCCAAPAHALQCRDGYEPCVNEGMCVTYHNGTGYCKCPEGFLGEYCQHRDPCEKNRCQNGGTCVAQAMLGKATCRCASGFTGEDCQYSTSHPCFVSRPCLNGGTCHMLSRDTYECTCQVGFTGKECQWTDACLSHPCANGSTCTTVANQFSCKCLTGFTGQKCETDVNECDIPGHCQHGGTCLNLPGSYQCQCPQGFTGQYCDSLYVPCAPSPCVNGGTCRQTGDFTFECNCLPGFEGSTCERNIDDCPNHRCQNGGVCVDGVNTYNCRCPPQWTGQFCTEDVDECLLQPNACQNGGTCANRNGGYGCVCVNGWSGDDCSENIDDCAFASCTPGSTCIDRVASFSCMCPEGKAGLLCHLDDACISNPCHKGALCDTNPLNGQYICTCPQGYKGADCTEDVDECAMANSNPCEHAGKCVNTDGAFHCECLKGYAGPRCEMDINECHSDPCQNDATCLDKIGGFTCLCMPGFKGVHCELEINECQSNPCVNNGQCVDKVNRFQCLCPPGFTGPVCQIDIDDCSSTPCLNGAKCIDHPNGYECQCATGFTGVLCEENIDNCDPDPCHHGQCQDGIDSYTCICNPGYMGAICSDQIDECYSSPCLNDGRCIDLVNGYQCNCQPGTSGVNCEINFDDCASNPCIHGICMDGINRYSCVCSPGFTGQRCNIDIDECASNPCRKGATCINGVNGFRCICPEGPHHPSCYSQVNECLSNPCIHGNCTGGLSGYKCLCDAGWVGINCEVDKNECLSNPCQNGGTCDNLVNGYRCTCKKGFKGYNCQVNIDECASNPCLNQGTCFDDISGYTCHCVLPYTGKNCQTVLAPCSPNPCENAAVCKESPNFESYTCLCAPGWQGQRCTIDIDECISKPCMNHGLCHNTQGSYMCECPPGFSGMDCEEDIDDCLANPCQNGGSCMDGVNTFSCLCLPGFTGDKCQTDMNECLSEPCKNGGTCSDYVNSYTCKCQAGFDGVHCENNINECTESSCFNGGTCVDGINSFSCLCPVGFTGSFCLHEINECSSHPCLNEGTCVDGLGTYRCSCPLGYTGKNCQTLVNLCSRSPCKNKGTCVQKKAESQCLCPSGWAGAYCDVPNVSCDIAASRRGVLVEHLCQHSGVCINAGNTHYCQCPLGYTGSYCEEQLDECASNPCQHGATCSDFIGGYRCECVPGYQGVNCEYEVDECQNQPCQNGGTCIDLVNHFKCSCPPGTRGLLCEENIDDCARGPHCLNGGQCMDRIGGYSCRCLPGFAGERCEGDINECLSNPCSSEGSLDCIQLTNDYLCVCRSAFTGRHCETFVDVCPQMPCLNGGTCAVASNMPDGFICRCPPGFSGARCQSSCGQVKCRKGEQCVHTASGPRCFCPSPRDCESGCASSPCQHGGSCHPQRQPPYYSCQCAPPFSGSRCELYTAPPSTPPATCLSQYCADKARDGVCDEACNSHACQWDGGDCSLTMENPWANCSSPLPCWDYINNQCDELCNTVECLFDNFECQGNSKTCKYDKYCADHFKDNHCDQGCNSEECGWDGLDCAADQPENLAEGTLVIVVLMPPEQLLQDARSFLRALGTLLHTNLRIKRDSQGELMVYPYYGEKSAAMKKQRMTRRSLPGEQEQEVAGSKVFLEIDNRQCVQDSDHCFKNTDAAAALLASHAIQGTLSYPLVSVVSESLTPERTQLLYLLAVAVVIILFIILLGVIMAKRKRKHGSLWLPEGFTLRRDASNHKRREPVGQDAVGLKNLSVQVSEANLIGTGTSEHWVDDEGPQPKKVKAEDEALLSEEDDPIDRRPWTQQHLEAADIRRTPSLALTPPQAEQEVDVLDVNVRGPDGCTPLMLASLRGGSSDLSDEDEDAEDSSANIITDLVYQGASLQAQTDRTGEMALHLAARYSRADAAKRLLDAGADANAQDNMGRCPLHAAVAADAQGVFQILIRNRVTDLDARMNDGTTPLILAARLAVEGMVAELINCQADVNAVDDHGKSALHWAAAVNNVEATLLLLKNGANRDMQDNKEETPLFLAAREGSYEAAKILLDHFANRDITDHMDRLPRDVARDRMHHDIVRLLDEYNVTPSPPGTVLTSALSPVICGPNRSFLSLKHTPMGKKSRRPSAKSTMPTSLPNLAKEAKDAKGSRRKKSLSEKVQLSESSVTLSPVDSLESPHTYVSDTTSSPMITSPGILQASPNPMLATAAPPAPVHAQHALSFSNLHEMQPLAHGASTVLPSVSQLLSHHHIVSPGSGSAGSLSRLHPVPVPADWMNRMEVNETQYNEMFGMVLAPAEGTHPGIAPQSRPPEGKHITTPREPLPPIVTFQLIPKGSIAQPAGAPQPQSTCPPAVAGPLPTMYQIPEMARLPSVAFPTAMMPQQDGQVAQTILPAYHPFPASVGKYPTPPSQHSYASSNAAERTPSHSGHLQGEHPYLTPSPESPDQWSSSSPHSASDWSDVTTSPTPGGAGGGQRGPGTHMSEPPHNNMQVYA

SMILES | composite z-score [1] | composite z-score [2] | composite z-score [3] | composite z-score [4] | composite z-score [5] | composite z-score [6] | composite z-score [7] | z-score [8] | composite z-score [9] | composite z-score [10] | composite z-score [11] | z-score [12] | z-score [13] | z-score [14] | composite z-score [15] | z-score [16] | composite z-score [17] | composite z-score [18] | composite z-score [19] | composite z-score [20]
CC(CCN1CCc2nc(-c3ccccc3)c(-c3ccccc3)cc2C1)=NO[C@H](C)c1cn([C@H](CO)Cc2ccccc2)nn1 | -0.11 | 0.575 | -0.0569 | -0.332 | -0.54 | 0.164 | 0.299 | -0.327 (inactive) | -0.125 | -0.13 | 0.485 | -0.0115 (inactive) | -0.989 (inactive) | -4.22 (inactive) | 0.381 | 0.561 (inactive) | 0.0272 | 0.622 | -0.0395 | -0.122
CC(CCN1CCc2nc(-c3ccccc3)c(-c3ccccc3)cc2C1)=NO[C@@H](C)c1cc(-c2c(C)cc(C)cc2C)no1 | 0.037 | 0.0468 | -0.14 | 0.155 | -0.846 | 0.129 | 0.55 | 0.687 (inactive) | 0.0035 | -0.13 | 0.535 | -0.295 (inactive) | -0.974 (inactive) | -3.2 (inactive) | 0.838 | -0.394 (inactive) | -0.186 | -0.0011 | -1.29 | -0.17
COC(=O)[C@@H]1CC[C@H](C)[C@@H](c2ccc(C)cc2)N1C(=O)c1ccc(C=NO[C@@H](C)c2cc(-c3c(C)cc(C)cc3C)no2)cc1 | -0.4 | 0.58 | -0.166 | 0.219 | 0.239 | 0.0688 | 0.38 | -1.21 (inactive) | 0.188 | -0.0237 | 1.05 | -0.0984 (inactive) | 0.358 (inactive) | 0.612 (inactive) | 0.919 | 0.328 (inactive) | -0.0727 | 0.3 | 0.35 | -0.165
C#CCCCON=C1C[C@@H](O)[C@@H](O)[C@@H]2[C@@H]3C(=O)N(C4CCCCC4)C(=O)[C@@H]3CC[C@@H]12 | 0.835 | 0.0616 | -0.115 | -0.0372 | 0.766 | 0.846 | 0.565 | 0.287 (inactive) | -0.0386 | 0.312 | 0.335 | -1.83 (inactive) | -1.61 (inactive) | -1.07 (inactive) | 1.01 | 0.862 (inactive) | -0.118 | 0.454 | 0.358 | -0.0409
CO[C@@H]1COC(=O)[C@H](COCc2ccccc2)NC(=O)CC=C[C@@H](C)[C@H](OC)COC(=O)[C@@H](C)NC(=O)CC=C[C@H]1C | -0.459 | 1.36 | -0.191 | -0.632 | -0.45 | -0.637 | -0.826 | 0.696 (inactive) | -0.0711 | 0.0139 | 1.39 | 0.203 (inactive) | -0.536 (inactive) | 0.55 (inactive) | -1.07 | 1.52 (inactive) | -0.147 | 1.16 | -0.0488 | -0.166
O=C1C2=CC[C@H]3C(=O)N(C[C@@H]4CCCO4)C(=O)[C@H]3[C@H]2[C@H](O)[C@@H]2O[C@H]12 | -0.275 | 0.191 | -0.0878 | 0.111 | -0.0143 | -0.209 | 0.75 | -1.42 (inactive) | -0.258 | -0.145 | 0.514 | 0.0382 (inactive) | -0.722 (inactive) | 0.109 (inactive) | -0.553 | -0.0137 (inactive) | -0.126 | -0.0904 | -0.264 | -0.0565
O=C1C2=CC[C@H]3C(=O)N(Cc4ccccc4)C(=O)[C@H]3[C@H]2[C@H](O)[C@@H]2O[C@H]12 | -0.291 | -0.339 | -0.132 | 0.011 | 0.0297 | -0.0087 | 0.281 | 6.64 (inactive) | -0.351 | 0.176 | 0.0864 | -0.733 (inactive) | -2.12 (inactive) | -0.213 (inactive) | -1.23 | -0.559 (inactive) | -0.185 | -0.0873 | -0.95 | -0.125
CCOC(=O)[C@H](CC(C)C)NC(=O)CCC1CC(OC(=O)NCc2ccc3c(c2)OCO3)CC2(CCCC(COC(=O)NCCOc3ccccc3)O2)O1 (stereo not given in full) | -0.538 | 0.143 | -0.11 | 0.652 | 1.36 | 0.843 | 0.943 | 0.929 (inactive) | 0.0762 | 0.276 | 1.17 | -0.337 (inactive) | 0.774 (inactive) | -0.211 (inactive) | 1.68 | 0.097 (inactive) | -0.0928 | 0.878 | 1.11 | -0.013
COC(=O)[C@H](C)NC(=O)CCC1CC(OC(=O)NCc2cccc3ccccc23)CC2(CCCC(COC(=O)NCCC(C)C)O2)O1 (stereo not given in full) | -0.478 | 0.151 | -0.167 | 0.0257 | 0.0502 | 0.543 | 1.02 | 1.5 (inactive) | 0.0638 | -0.264 | 0.651 | -0.518 (inactive) | -1.07 (inactive) | -0.642 (inactive) | 1.84 | 0.384 (inactive) | -0.205 | 0.352 | 0.504 | -0.112
CO[C@@H]1C=CCC(=O)N[C@@H](C)C(=O)OC[C@@H](NS(=O)(=O)c2ccc(C)cc2)[C@H](C)C=CCC(=O)OC[C@H]1C | -0.296 | 0.43 | -0.238 | 0.199 | -0.765 | -0.589 | -0.919 | -1.04 (inactive) | -0.0849 | 0.21 | 0.375 | -0.413 (inactive) | -0.266 (inactive) | -0.411 (inactive) | -1.35 | 0.0927 (inactive) | -0.15 | 0.98 | -0.381 | -0.123

From PubChem BioAssay
